# Screening results deposited in PubChem BioAssay by several laboratories.
# This is a sample that favours compounds with a hit; in the whole collection about 1.5% have one here.
# MEX-5 binding – C. elegans MEX-5 TCR-2 RNA binding activity; Q9XUB2; MEX-5/FITC-TCR2 RNA binding, fluorescence polarization; stronger effect = lower value; 0.38% of 300,000 active; AID 1832; activity score (negative = inhibition of binding), % at 10 µM;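 active = inhibition past about -25% in most replicates, and total fluorescence under double the plate's negative control median, limit read from the data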;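 note: 0% = DMSO and -100% = 5 µM competing unlabeled TCR2 RNA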
# GLD-1 RNA inh – GLD-1-TGE RNA interaction inhibition (C. elegans) | Q17339 | purified GLD-1 + fluorescein TGE RNA, fluorescence polarization | inhibition, % at 5.96 µM | 0.44% of 320,000 active | AID 2280;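 active = percent inhibition above a per-plate cutoff, the plate mean of test compounds plus 3 SD, cut at about 30% in these data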;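 note: 0% = DMSO wells with GLD-1 and probe and 100% = wells lacking GLD-1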
# Target sequence (Q17339 whole entry, looked up): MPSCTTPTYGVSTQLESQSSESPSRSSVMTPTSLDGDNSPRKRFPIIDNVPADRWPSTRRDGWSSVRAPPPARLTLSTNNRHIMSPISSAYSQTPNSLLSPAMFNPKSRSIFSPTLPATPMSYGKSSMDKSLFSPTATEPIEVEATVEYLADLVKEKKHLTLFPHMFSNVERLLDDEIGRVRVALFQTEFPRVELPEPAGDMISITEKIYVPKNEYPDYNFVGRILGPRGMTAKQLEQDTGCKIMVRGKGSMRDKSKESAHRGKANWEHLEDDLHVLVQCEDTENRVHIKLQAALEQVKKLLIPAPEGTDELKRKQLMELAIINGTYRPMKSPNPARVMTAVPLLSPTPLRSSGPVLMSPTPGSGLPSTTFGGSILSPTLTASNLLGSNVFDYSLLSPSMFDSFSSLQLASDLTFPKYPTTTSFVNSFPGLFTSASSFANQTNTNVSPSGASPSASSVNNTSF
# E coli Lon inh – E. coli protease La inhibition | inhibition, % at 7.94 µM | P0A9M0 | purified E. coli Lon protease, fluorescence polarization | 0.42% of 360,000 active; in the data active = inhibition above about 13%, passing the limit was not always enough;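 note: 0% = enzyme with probe and DMSO and 100% = no enzyme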
# Bcl-xL primary – inhibitors of human Bcl-xL; GST-Bcl-xL / FITC-Bim BH3 peptide fluorescence polarization; 0.7% of 320,000 active; inhibition, % at 10.9 µM;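 active = inhibition above the mean of all tested compounds plus 3 SD, cutoff set per campaign, cut at about 30% in these data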;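 note: 0% = DMSO wells and 100% = unlabeled Bim-BH3 peptide competitor; inhibitors lower millipolarization by displacing the labeled peptide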
# EBV gp42 block – EBV gp42 inhibition | Q1HVG2 | Fluorescence polarization binding assay, mP read-out | 0.42% of 220,000 active | inhibition, % (tested at 21.74 µM); in the data active = inhibition above about 50%
# MCL1 BIM primary – disrupts human MCL1 binding to BIM-BH3 peptide | Q07820 | GST-MCL1 / FITC-Bim-BH3 fluorescence polarization | inhibition, % at 10.9 µM | 0.68% of 320,000 active | AID 2057;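 active = inhibition above the mean inhibition of all tested compounds plus 3 SD, set per campaign, cut at about 40% in these data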;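 note: 0% = DMSO wells and 100% = unlabeled Bim-BH3 peptide control; higher means more loss of mP so more displacement of Bim peptide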
# BCLXL inh confirm – counter-screen for MCL1 inhibitors: confirmation of human Bcl-xL inhibitors. shares compounds with MCL1 BIM primary. GST-Bcl-xL / FITC-Bim BH3 peptide FP binding. inhibition, % at 10.9 µM. 54% of 1,700 active;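 active = inhibition above a cutoff equal to the mean inhibition of all tested compounds plus 3 SD, cut at about 30% in these data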;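 note: 0% = DMSO wells and 100% = unlabeled Bim BH3 control peptide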
# MCL1 BIM confirm – confirmation of human MCL1 and BIM-BH3 interaction inhibitors. shares compounds with MCL1 BIM primary. GST-MCL1 / FITC-Bim-BH3 fluorescence polarization. inhibition, % at 10.9 µM. 61% of 1,700 active. AID 2168;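 active = inhibition above the average of all tested compounds plus 3 SD, cut at about 40% in these data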;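 note: 0% = DMSO wells and 100% = unlabeled Bim-BH3 control peptide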
# The depositor's hits bear a star; u = inconclusive; x = no result given; + = active, no number.
SMILES,MEX-5 binding,GLD-1 RNA inh,E coli Lon inh,Bcl-xL primary,EBV gp42 block,MCL1 BIM primary,BCLXL inh confirm,MCL1 BIM confirm
CC1(C)CC(=O)C2=C(C1)OC(N)=C(C#N)C21CCN(Cc2ccccc2)CC1,-15,30,-3,74*,6,73*,63*,70*
COc1cc2c3nnc(-c4ccc(F)cc4)c-3cn(Cc3cccc(C)c3)c2cc1OC,u,50*,-60,96*,-8,99*,85*,90*
Cc1ccc(C)c(S(=O)(=O)Nc2ccc3oc(C)c(C(=O)O)c3c2)c1,1,1,-14,12,x,42*,21,60*
CCC(=O)Nc1ccc2c(c1)nc(CCN1CCCCC1)n2C,1,-1,2,7,x,3,x,x
CCOC(=O)C(C)Sc1nnc(Cc2cc(=O)[nH]c(=O)[nH]2)n1-c1ccc(OCC)cc1 (stereo not given),x,5,-3,0,-11,-6,x,x
Cc1ccn2cc(-c3ccc(O)c(O)c3)nc2c1,-46*,2,-4,25,x,56*,58*,58*
CCCCCCc1c(O)c2ccccc2[nH]c1=O,-2,1,1,7,-14,0,x,x
O=[N+]([O-])c1ccc(/C=N/n2cnc3ccccc32)s1,-41*,7,-4,52*,14,72*,71*,76*
O=C(O)c1cc(-c2ccc(/C=C3\NC(=O)N(c4ccccc4)C3=O)o2)ccc1Cl,-10,9,0,23,-2,31,x,x
Oc1cccc(C=NCc2ccccc2)c1O,0,13,21,30,2,64*,32*,65*
Cc1nn(C)c2c(=O)c(=O)c2n(C)[nH]1,1,0,5,1,-11,-1,x,x
N#Cc1ccc2c(=O)n(-c3ccccc3)sc2c1,x,x,11,x,x,x,x,x
CCCCNC(=S)NCc1ccc2[nH]c(C)cc2c1,2,3,-10,2,-7,10,x,x
O=C(CN1CCN(c2ccccn2)CC1)NCCc1ccccc1,-2,1,-10,5,-40,-6,x,x
CNc1ccccc(-c2ccc3cc4c(cc3n2)OCO4)c1=O,-13,14,12,91*,17,114*,34*,33
N=C1/C(=C\c2ccc(SCc3ccco3)o2)C(=O)N=C2SC=NN12,-34*,21,-75,51*,-4,63*,50*,68*
CSc1ccccc1-c1nnc(-c2ccc(Cl)c(Cl)c2)o1,-2,5,3,8,9,43*,6,-7
COc1ccc(OC)c(N2C(=O)[C@@H]3C(c4ccccc4Cl)=NO[C@@H]3C2=O)c1,-4,3,-3,12,0,53*,16,38
COc1ccc(C)cc1NC(=O)CCNS(=O)(=O)c1cccc(C(F)(F)F)c1,-1,9,4,-1,x,10,x,x
COc1ccc(C2C(C(C)=O)=C(C)Nc3ncnn32)cc1OC (stereo not given),-2,0,5,2,-15,5,x,x
COC(=O)\C(C(C)=O)=C(/C=C/C=C/C=C/N(C)C)N(C)C,x,19,2,28,-101,50*,15,-3
O=C(O)c1ccccc1-c1ccc(/C=c2\sc3nc4cc(Br)cnc4n3c2=O)o1,5,11,-45,38*,-121,60*,-30,-62
CCOc1cc(Br)c(Br)c(C=Nc2ccc(NC(C)=O)cc2)c1O,-2,3,4,31*,131*,44*,71*,116*
Cc1cc(=O)c2c([nH]1)c(C)cc1[nH]c(C)c(C)c12,x,68*,-112,101*,x,100*,27,27
NC1=CC(=O)c2cccc3cccc1c23,-28*,118*,x,175*,x,+,156*,188*
SMILES,MEX-5 binding,GLD-1 RNA inh,E coli Lon inh,Bcl-xL primary,EBV gp42 block,MCL1 BIM primary,BCLXL inh confirm,MCL1 BIM confirm
O=C1CCCC(O)=C1N=Nc1ccc(C(=O)O)cc1,-26*,-2,-2,8,4,41*,4,9
CC(=O)N(c1ccccc1C)S(=O)(=O)c1ccc(Cl)cc1,1,-3,0,0,-12,5,x,x
CCOC(=O)c1cc2c(ccn2C)n1CC(=O)N1CCCC(C)C1 (stereo not given),1,4,3,11,1,11,x,x
OC1CCCN(C(=S)NCc2ccccc2)C1 (stereo not given),-3,-1,-2,-2,11,-3,x,x
Cc1cc(NC(=O)CSc2nc3c(cnn3-c3cccc(Cl)c3)c(=O)[nH]2)no1,x,7,-7,x,x,x,x,x
CC(=O)Nc1ccc(N=Cc2c(O)c3ccccc3oc2=O)cc1,-10,x,-4,x,x,x,x,x
CSc1ccccc1-c1nnc(-c2ccc(Cl)cc2Cl)o1,1,2,0,0,-17,-9,x,x
Cc1cc(C=O)c2c(c1)C=CC1(Oc3ccccc3C(=O)N1C)O2 (stereo not given),-2,109*,x,58*,7,53*,11,15
C#CCCOC(=O)N1C2=NC(C(=O)OC)=C(C(=O)OC)[C@@H]3N(Cc4ccccc4)c4ccccc4[C@]23C[C@H]1C(=O)OC,3,-2,9,3,-21,-5,x,x
CC(Cc1ccccc1)N1C(=O)c2cccc([N+](=O)[O-])c2C1=O (stereo not given),-2,180*,5,146*,x,169*,7,-2
COC(=O)c1ccncc1N,0,0,-14,-2,0,-1,x,x
O=C(O)c1cccc(S(=O)(=O)Nc2ccc([N+](=O)[O-])cc2O)c1,-16,-4,10,9,-10,2,x,x
CCOC(=O)c1cc2c(=O)n3ccccc3nc2n(Cc2ccco2)c1=NC(=O)c1ccc(OC)cc1,-6,10,-15,27,-21,41*,11,-2
CC1(C)Cc2cccc(OCC(=O)NCCc3ccc(S(N)(=O)=O)cc3)c2O1,x,21,-20,35*,x,195*,-3,-6
CC1(OC(=O)c2ccc(Cl)nc2)C(=O)C=C2C=C(c3ccc(C#N)cc3)OC=C2C1=O (stereo not given),u,17,x,19,x,17,x,x
c1ccc(-n2c(Cc3cccnc3)nc3cnccc32)cc1,-2,-1,0,-4,x,0,x,x
